Consider 13 molecules from PubChem BioAssay.

Active and inactive are the calls of the source.

The nature of test [1]: binders of probe aFSTL3 on microarray, primary screen, stem cell growth factor project, biochemical, small-molecule microarray, fluorescence 635/667 (AID 1064).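 Also: measures binding of the biotinylated anti-FSTL3 antibody to printed compounds.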 To be noted: higher = more signal.
The nature of test [2]: binders from COS7 lysate, DM2A8 probe, primary screen, torsin A project, cell lysate, small-molecule microarray, fluorescence 635/667 (AID 1065). Particulars: higher = more signal, COS7 lysate expressing mutant human TOR1A.
Test [3] can be described thus: binders of probe aFGF2 on microarray, primary screen, stem cell growth factor project, biochemical, small-molecule microarray, fluorescence 635/667 (AID 1067).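 Also: measures binding of biotinylated aFGF2 protein to printed compounds on slides; z-score merges feature fluorescence and signal-to-noise across triplicate slides.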 Particulars: higher = more signal.
Test [4] in a line: binders of probe aFGF10 on microarray, primary screen, stem cell growth factor project, biochemical, small-molecule microarray, fluorescence 635/667 (AID 1071).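 Also: score merges 667 nm spot intensity and signal to noise from triplicate slides.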 Particulars: higher = more signal.
Test [5] concerns the target Neurogenic locus notch homolog protein 2 (Homo sapiens) (UniProt Q04721). In words: Notch2 binders on small-molecule microarrays, primary screen, biochemical, small-molecule microarray, 635 nm fluorescence, stem cell growth factors (AID 1073). To be noted: Notch2 binding, higher = more signal.
The target in test [6] is Pro-neuregulin-1, membrane-bound isoform (Homo sapiens) (UniProt Q02297). In words: NRG1 binders on small-molecule microarrays, primary screen, psychiatric disease protein project, biochemical, small-molecule microarray, fluorescence 635/667 (AID 1075).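 Also: score combines 667 nm spot fluorescence with signal to noise.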 Particulars: NRG1 binding, 635 nm fluorescence, higher = more signal.
Chain of Pro-neuregulin-1, membrane-bound isoform (Homo sapiens) (Q02297 whole entry, looked up, the tested form may be a part, canonical isoform): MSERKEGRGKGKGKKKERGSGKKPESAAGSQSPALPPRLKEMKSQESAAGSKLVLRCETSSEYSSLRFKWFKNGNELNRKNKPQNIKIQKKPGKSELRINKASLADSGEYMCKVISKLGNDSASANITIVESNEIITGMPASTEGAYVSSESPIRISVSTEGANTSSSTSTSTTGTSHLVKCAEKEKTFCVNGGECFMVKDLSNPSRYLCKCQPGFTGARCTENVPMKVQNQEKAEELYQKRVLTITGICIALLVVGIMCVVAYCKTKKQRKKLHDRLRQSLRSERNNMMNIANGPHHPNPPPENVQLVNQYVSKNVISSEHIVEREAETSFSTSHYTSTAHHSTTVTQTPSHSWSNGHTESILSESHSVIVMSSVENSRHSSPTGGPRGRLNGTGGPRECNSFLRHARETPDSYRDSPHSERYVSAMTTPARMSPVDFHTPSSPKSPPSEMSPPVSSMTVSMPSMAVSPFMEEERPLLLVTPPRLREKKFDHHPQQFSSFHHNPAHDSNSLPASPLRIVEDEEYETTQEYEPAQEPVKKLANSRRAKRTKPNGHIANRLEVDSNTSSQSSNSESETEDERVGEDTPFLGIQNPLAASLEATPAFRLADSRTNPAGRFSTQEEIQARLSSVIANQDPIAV
The test system of test [7] is Neuregulin-1 EGF-like domain. In words: binders of neuregulin-1 EGF-like domain, primary screen, biochemical, small-molecule microarray, 635 nm fluorescence (AID 1081).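 Also: binding of the protein to compounds printed on small-molecule microarray slides.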 Particulars: small-molecule microarray binding, higher = more signal.
Test [8] in a line: FRG1 promoter luciferase signal modulators, primary screen, FRG1 inhibition for FSHD, cell-based, C2C12 myotubes, firefly/Renilla luciferase, luminescence (AID 1084). To be noted: higher = more signal, called active from +8 up or from −8 down.
The nature of test [9]: binders of probe aFST on microarray, primary screen, stem cell growth factor project, biochemical, small-molecule microarray, fluorescence 635/667 (AID 1086).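 Also: score merges 667 nm fluorescence with signal-to-noise of each printed compound spot.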 Particulars: higher = more signal.
Test [10] in a line: binders of probe aHhip on microarray, primary screen, stem cell growth factor project, biochemical, small-molecule microarray, fluorescence 635/667 (AID 1087).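 Also: score merges spot fluorescence at 667nm with spot signal to noise ratio.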 To be noted: higher = more signal.

Chain of Neurogenic locus notch homolog protein 2 (Homo sapiens) (Q04721 whole entry, looked up, canonical isoform): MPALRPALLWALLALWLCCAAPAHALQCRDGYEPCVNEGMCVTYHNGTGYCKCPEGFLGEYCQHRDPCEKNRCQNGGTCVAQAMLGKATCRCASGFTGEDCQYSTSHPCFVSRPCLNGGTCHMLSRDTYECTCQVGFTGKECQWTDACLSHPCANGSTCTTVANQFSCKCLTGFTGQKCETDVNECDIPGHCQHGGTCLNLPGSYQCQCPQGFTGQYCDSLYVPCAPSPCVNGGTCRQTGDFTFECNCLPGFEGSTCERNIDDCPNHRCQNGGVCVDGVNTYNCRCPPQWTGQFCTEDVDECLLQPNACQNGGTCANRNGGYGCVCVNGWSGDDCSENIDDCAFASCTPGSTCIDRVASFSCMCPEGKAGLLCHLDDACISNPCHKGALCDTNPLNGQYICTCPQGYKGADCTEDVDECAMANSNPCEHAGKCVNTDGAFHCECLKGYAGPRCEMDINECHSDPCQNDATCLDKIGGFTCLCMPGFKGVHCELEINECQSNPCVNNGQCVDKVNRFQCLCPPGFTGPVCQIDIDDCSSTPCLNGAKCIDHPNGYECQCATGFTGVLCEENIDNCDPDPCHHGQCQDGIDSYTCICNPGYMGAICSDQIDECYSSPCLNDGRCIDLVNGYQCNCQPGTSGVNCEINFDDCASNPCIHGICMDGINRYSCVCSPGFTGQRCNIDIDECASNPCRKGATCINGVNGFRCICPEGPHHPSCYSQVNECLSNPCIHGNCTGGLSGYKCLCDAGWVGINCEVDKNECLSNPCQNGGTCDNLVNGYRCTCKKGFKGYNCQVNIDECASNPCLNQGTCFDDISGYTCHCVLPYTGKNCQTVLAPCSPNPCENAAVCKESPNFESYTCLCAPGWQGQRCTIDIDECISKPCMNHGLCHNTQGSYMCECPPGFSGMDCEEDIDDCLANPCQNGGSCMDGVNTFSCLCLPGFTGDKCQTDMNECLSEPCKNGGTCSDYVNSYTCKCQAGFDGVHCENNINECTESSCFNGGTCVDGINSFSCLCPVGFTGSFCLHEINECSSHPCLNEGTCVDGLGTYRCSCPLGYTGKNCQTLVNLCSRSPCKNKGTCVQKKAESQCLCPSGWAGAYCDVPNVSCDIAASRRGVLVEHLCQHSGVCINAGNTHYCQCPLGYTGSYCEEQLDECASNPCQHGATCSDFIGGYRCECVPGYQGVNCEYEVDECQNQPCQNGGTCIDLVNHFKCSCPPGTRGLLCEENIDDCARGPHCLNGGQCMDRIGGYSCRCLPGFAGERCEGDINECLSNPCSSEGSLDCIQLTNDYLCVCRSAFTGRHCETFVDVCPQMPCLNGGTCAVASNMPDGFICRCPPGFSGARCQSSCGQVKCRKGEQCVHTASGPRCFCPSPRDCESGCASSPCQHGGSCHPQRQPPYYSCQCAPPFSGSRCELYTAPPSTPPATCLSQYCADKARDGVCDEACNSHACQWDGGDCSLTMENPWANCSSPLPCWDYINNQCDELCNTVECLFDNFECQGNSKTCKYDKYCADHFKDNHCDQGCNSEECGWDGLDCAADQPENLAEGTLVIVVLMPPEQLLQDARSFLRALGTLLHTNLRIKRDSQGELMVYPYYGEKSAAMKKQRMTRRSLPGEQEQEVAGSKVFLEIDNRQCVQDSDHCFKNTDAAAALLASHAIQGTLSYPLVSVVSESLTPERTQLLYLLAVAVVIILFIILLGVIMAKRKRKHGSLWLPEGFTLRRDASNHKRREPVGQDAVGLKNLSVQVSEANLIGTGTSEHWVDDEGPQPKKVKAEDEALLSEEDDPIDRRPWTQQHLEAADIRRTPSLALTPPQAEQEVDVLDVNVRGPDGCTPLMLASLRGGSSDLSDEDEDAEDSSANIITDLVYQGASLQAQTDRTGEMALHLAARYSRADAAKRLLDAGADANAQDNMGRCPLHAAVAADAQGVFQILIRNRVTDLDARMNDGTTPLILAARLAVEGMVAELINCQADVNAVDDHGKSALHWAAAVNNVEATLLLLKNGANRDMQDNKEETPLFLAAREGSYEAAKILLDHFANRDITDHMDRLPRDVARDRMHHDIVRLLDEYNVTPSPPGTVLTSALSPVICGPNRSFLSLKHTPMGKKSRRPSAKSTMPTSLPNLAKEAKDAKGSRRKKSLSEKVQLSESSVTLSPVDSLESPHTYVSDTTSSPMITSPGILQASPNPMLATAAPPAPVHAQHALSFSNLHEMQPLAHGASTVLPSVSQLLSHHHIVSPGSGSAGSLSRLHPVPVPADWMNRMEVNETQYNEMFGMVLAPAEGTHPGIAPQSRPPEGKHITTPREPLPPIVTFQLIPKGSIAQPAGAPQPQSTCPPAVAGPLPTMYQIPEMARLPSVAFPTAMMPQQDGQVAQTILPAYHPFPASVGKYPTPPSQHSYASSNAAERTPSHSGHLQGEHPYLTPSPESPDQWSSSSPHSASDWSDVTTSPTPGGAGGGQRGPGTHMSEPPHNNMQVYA

`COC(=O)[C@@]1(Cc2ccccc2)[C@@H]2[C@@H](CC(=O)[C@H]2CC(=O)C(=O)N(C)C)CN1C(=O)c1ccccc1`: the composite z-score in test [1] was 0.186; in test [2] it was -1; in [3] it was -0.169; in test [4], 0.281; in test [5] it was 1.19; in test [6] it was 1.89. For the same molecule, the composite z-score in test [7] was 1.21; in test [9], 0.319; in test [10] it was -0.0994. For the same molecule, in [8], the z-score is 1.1 (inactive).

Turning to `COc1cc2c(cc1O)C(c1ccc(CN3CCCC3)cc1)N(Cc1ccc([N+](=O)[O-])o1)CC2` (stereo not given), the composite z-score in test [1] was -0.649; in test [2] it was -0.533; in test [3], -0.158; in test [4], 0.0497; in test [5] it was 0.345; in [6], 2.15. The composite z-score in [7] was 0.936; in test [9], -0.21; in [10] it was -0.354. Moreover, in test [8], the z-score is 1.06 (inactive).

Consider `O=C1C2C=CC(C(O)C(c3ccccc3)c3ccccc3)N(Nc3ccccc3)C2C(=O)N1c1ccccc1` (stereo not given), for which the composite z-score in test [1] turned out to be 0.35; in [2] it was 0.0239; in test [3] it was 0.128; in [4], 0.244; in test [5], 1.63; in test [6], 1.66. Also, the results for the composite z-score in [7], in [9] and in [10] were 1.17, 1.01 and -0.318, respectively. The z-score in test [8] was -0.996 (inactive).

`N[C@@H](Cc1ccccc1)Cn1cc(C2(O)CCCCC2)nn1`: the composite z-score is -0.337 in test [1]; 0.543 in test [2]; -0.0718 in [3]; -0.244 in test [4]; -0.232 in test [5]; 0.138 in test [6]. Besides, the composite z-score was -0.204 in test [7], 1.27 in [9] and 0.0722 in [10]. Further, the z-score in [8] is 2.2 (inactive).

As for `COCCCNC(=O)[C@@H]1c2ccccc2C(=O)N(C2CCCCC2)[C@H]1c1ccc(CO)cc1`, the composite z-score in test [1] is 0.503; in [2], -0.763; in test [3], -0.105; in [4] it was -0.564; in test [5] it was -1.03; in test [6], 1.2. The composite z-score in [7] was 1.45; in test [9], -0.341; in test [10], -0.236. Further, the z-score in test [8] was -0.108 (inactive).

In the case of `C=CCOC(=O)[C@@H]1[C@H]2C(=O)O[C@H](c3ccccc3)[C@H](c3ccccc3)N2[C@H](c2ccc(OCCOC(=O)[C@H]3C[C@H]4C(=O)NCC(=O)N4[C@H]3c3ccc(O)cc3)cc2)[C@@]12C(=O)Nc1ccc(I)cc12`, the composite z-score in [1] was -0.223; in test [2], 0.826; in test [3], -0.0834; in test [4], 0.22; in [5], 0.948; in [6], 0.675. Also, the values for the composite z-score in test [7], in test [9] and in test [10] were 0.86, 0.377 and -0.54, respectively. Moreover, the z-score in test [8] is 1.2 (inactive).

Regarding `CC(C)C(=C=CC[C@@H](O)c1ccccc1OCCO)C[C@@H](O)c1cc(Cl)cc(Cl)c1O`, the composite z-score in test [1] was -0.667; in [2] it was 1.84; in test [3], -0.076; in test [4], 0.961; in test [5], 1.16; in test [6], 1.48. Further, the composite z-score in [7] is 1.19; in test [9] it was 0.704; in test [10], -0.0296. Also, in test [8], the z-score was -1.95 (inactive).

For `CCCCN1CC=CC23O[C@@H]4C=CCOC(=O)[C@@H]4[C@H]2C(=O)N(C(CO)C(C)C)[C@@H]3C1=O` (stereo not given in full), the composite z-score is 0.0186 in test [1]; -0.438 in test [2]; -0.124 in test [3]; -0.275 in test [4]; -0.758 in [5]; -0.397 in [6]. The composite z-score in [7] is -0.0125; in test [9] it was -0.288; in test [10] it was -0.13. The z-score in test [8] was 0.353 (inactive).

In the case of `C=CCNC(=O)[C@@H]1[C@H]2C(=O)O[C@H](c3ccccc3)[C@H](c3ccccc3)N2[C@H](c2ccc(O)cc2)[C@@]12C(=O)Nc1ccc(C#CC3(O)CCCCCC3)cc12`, the composite z-score in test [1] is -0.258; in test [2], 0.102; in test [3], -0.1; in [4], 0.434; in test [5], 0.469; in [6] it was 0.606. The results for the composite z-score in test [7], in test [9] and in test [10] were 0.979, -0.0976 and -0.0391, respectively. In addition, the z-score in test [8] was 0.273 (inactive).

Take `O=C1O[C@@H](c2ccccc2)[C@@H](c2ccccc2)N2[C@@H](c3ccc(OCCO)cc3)[C@]3(C(=O)Nc4ccc(C#CCCO)cc43)[C@@H](C(=O)Nc3nc4ccccc4s3)[C@H]12`: the composite z-score in [1] was 0.0758; in test [2], 0.482; in test [3], -0.0316; in test [4], 0.444; in [5], 1.03; in [6], 1.14. In addition, the composite z-score was 1.07 in test [7], 1.27 in test [9] and -0.0241 in test [10]. The z-score in [8] is 0.28 (inactive).

For `COC(=O)[C@@]1(Cc2ccc(OC)cc2)[C@H]2c3cc(C(=O)N(C)C)n(Cc4ccsc4Br)c3C[C@H]2CN1C(=O)c1ccccc1`, the composite z-score in [1] was 0.254; in [2] it was -0.162; in test [3] it was 0.336; in [4], 0.752; in test [5], 1.64; in test [6], 1.89. Moreover, the composite z-score in test [7] was found to be 0.856; in test [9] it was 0.45; in [10] it was 0.239. The z-score in test [8] was -0.778 (inactive).

As to `[N-]=[N+]=NCc1ccccc1C[C@@]1(C(=O)O)N=C(c2ccc(OCCCO)cc2)O[C@@H]1c1ccccc1CN=[N+]=[N-]`, the composite z-score in [1] was 0.0419; in [2], 1.34; in test [3] it was -0.01; in test [4], 0.556; in test [5], 1.17; in test [6] it was 1.1. Moreover, the composite z-score in test [7] was 1.22; in test [9], 0.663; in test [10], -0.173. Also, in test [8], the z-score was 2.88 (inactive).

Take `COc1ccc(CCNC(=O)[C@@]2(C)c3ccccc3C(=O)N(Cc3cc(C(F)(F)F)cc(C(F)(F)F)c3)[C@H]2c2ccc(CO)cc2)cc1`: the composite z-score in test [1] is 1.42; in [2] it was 1.35; in test [3], 0.383; in test [4], -0.27; in [5] it was -0.57; in test [6], 1.73. Besides, the composite z-score in test [7] came to 1.3; in test [9], 0.169; in test [10], 1.69. Also, the z-score in test [8] is -1.62 (inactive).
